Measured values from PubChem BioAssay (NCI).
“And” between values parts separate entries of the source, which are not always exact repeats. Equal values may be shown once. Compounds without any hit were thinned out: in the full panel of roughly 79,000, 15% have a hit. Unmarked numbers belong to inactive results. The source made the active and inactive calls. No stated cut-off is given here; in the data, active means growth inhibition above about 70%; inactive means the rest.

Columns and labels:
[1] = NCI Yeast Anticancer Drug Screen. Data for the rad50 strain (AID 155);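 further: 0% = growth of vehicle-only cultures of the same strain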; conditions: S. cerevisiae rad50 strain growth inhibition; at 50.0 µM; hits give high values
Method in brief: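 Readout: growth inhibition relative to vehicle-treated cultures. Compound exposure was carried out in a genetically defined yeast strain deficient in DNA damage repair.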

[2] = NCI Yeast Anticancer Drug Screen. Data for the mec2-1 strain (AID 157); conditions: S. cerevisiae mec2-1 strain, at 50.0 µM, hits give high values
Method in brief: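 Using mec2-1 yeast: add compound, measure growth, express inhibition versus vehicle-treated cultures.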

[3] = NCI Yeast Anticancer Drug Screen. Data for the sgs1 mgt1 strain (AID 161);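 further: 0% = growth of cultures given vehicle only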; conditions: S. cerevisiae sgs1 mgt1 strain, at 50.0 µM, hits give high values
Method in brief: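 Growth of a repair-deficient yeast mutant was monitored after compound treatment and expressed as inhibition relative to vehicle-treated cultures.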

[4] = NCI Yeast Anticancer Drug Screen. Data for the cln2 rad14 strain (AID 165);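 further: 0% = growth equal to vehicle treated cultures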; conditions: S. cerevisiae cln2 rad14 strain, at 50.0 µM, hits give high values
Method in brief: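 Yeast strain cln2 rad14, bearing defects in cell cycle control and DNA repair, serves as the test system; values reflect growth inhibition compared with vehicle.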

[5] = NCI Yeast Anticancer Drug Screen. Data for the bub3 strain (AID 167); conditions: S. cerevisiae bub3 mutant strain, at 50.0 µM, hits give high values
Method in brief: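 Readout: yeast growth inhibition, expressed relative to vehicle-only wells. The test organism is a mutant strain from a panel with lesions in DNA repair or checkpoint genes.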

[6] = NCI Yeast Anticancer Drug Screen. Data for the mlh1 rad18 strain (AID 175); conditions: S. cerevisiae mlh1 rad18 strain growth inhibition; at 50.0 µM; hits give high values
Method in brief: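 Steps: expose repair-defective yeast to compound; measure growth; express inhibition against vehicle-treated controls.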

Row | Compound | growth inhibition [1] | growth inhibition [2] | growth inhibition [3] | growth inhibition [4] | growth inhibition [5] | growth inhibition [6]
1 | CC(NC(=O)C(c1ccccc1)c1ccccc1)C(=O)O (stereo not given) | 2.35% | 12.6% | -1.5% | -17.2% | 1.4% | 14.9%
2 | CC(=O)CC(C)=O.CC(=O)CC(C)=O.CC(=O)CC(C)=O.[Cr] | 20.2% | -8.3% | 1.05% | -27.7% | 4.3% | 13.2%
3 | C/C=N/Nc1ccc([N+](=O)[O-])cc1[N+](=O)[O-] | 10.5% | -6.35% | -11.8% | -14.9% | 3.3% | 16.8%
4 | COC(=O)C1C(O)CC2(O)CC(O)CC(O)C(O)CCC(O)CC(O)CC(=O)OC(C)C(C)C(O)C(C)/C=C/C=C/C=C/C=C/C=C/C=C/C=C/C(OC3OC(C)C(O)C(N)C3O)CC1O2 (stereo not given) | -6.8% | 6.95% | -4.9% | 6.15% | 1.6% | -3.7%
5 | CCOC(OCC)c1ccc(N(C)C)cc1.[C-]#[O+].[C-]#[O+].[C-]#[O+].[Cr] | -8.25% | -30.2% | 37.8% | -4.5% | -8.3% | 4.6%
6 | COc1cc(C(CC(C)=O)c2cc3c(cc2OC(C)=O)OCO3)cc(OC)c1OC (stereo not given) | 18.8% | 4.4% | -0.9% | -9.1% | 10.8% | 21.9%
7 | O=[N+]([O-])C(CO)C(CO)[N+](=O)[O-] (stereo not given) | -5.95% | -12.4% | -1% | -20.8% | -13% | -17.6%
8 | CC(C(=O)O)C(Br)C(=O)O (stereo not given) | -9% | -8.7% | 1.7% | 3.55% | 5.85% | 9.7%
9 | CCCCCCC[CH2][Sn][CH2]CCCCCCC.Nc1ncnc2c1ncn2C1OC(CO)C2[OH+][OH+]C21 (stereo not given) | 19.9% | 5.45% | 9.35% | -4% | 2.3% | 11.8%
10 | O=C(O)CN(CCN(CC(=O)O)CC(=O)O)CC(=O)O.[Ni+2] | -29.2% | -23% | -11.5% | -15% | 0.4% | -19.9%
11 | O=P1(N(CCCl)CCCl)OC(c2ccccc2)=CCN1c1ccccc1 (stereo not given) | 0.6% | 20.1% | 57.2% | 32.4% | 50% | 34.6%
12 | CC12CCC3C(CCC4=CC(=O)CCC43C=O)C1CCC2Oc1ccccc1 (stereo not given) | 20.7% | -9.7% | 25% | 23.6% | 12.4% | 25.6%
13 | N#CCCCCCBr | 1.05% | -19.1% | 23% | 10.8% | 17.9% | 19.4%
14 | CC(=O)OC1OC(CS[As](C)CCO)C(OC(C)=O)C(OC(C)=O)C1OC(C)=O (stereo not given) | 12.8% | -16.9% | -15.3% | -8% | -0.85% | -9.55%
15 | CO[C@@]12[C@@H]3N[C@@H]3CN1C1=C(C(=O)C(NCC3CCCO3)=C(C)C1=O)[C@@H]2COC(N)=O (stereo not given in full) | 24.9% | 16.6% | 6.25% | 17.1% | 3.95% | 23.6%
16 | N#CCc1ccc(Br)cc1 | 0.2% | 0.8% | 5.65% | -16.9% | -14.9% | 5.8%
17 | CCCCNC(c1ccc(OC)cc1)C(O)c1ccc(OC)cc1 (stereo not given) | 2.35% | -17.3% | -2.95% | -25.6% | 7.1% | -14.1%
18 | CNN | 19.6% | -4.8% | 34.1% | 3.3% | -1.8% | 40.1%
19 | Cc1ccc(OP(=O)(Oc2ccc(C)c(C)c2)Oc2ccc(C)c(C)c2)cc1C | -3.7% | -8.55% | -9.15% | -8.95% | 5.2% | -17%
20 | NCCN1CC2CCC(CC2)C1 | -53.1% | -48.3% | -27.1% | -5.75% | -3.55% | -11.7%

Row | Compound | growth inhibition [1] | growth inhibition [2] | growth inhibition [3] | growth inhibition [4] | growth inhibition [5] | growth inhibition [6]
21 | COc1ccccc1NC1=NCC(C)S1 (stereo not given) | -10.2% | -15.2% | -52% | 24.4% | -14.4% | -2.1%
22 | CCC(Br)(CC)C(N)=O | -33.5% | -5.4% | -26.1% | -89.7% | -28.1% | -27.9%
23 | O=C(Oc1ccc(S(=O)(=O)F)cc1Cl)c1ccc([N+](=O)[O-])cc1 | 92.5% (active) | 68% | 94.7% (active) | 92.8% (active) | 60% | 93.7% (active)
24 | ClCCN(CCCl)c1ccc(/C=N/Nc2ccnc3ccccc23)cc1 | 96.2% (active) | 96.3% (active) | 96.8% (active) | 96.5% (active) | 87.2% (active) | 88.8% (active)
25 | O=[N+]([O-])c1ccc(/C=C/c2ccc(Cl)c(S(=O)(=O)F)c2)c(Cl)c1 | 15.6% | -4.95% | -1.7% | 2.45% | 13% | -6.3%
26 | CCN1CCC(OC(=O)c2ccccc2)(c2nccc3ccccc23)CC1 | -5.85% | 0.95% | 7.05% | 9.05% | 9.75% | 8.9%
27 | O=C1/C(=C\c2cc3ccccc3c3ccccc23)N2CCC1CC2 | 11.1% | -10.2% | -12% | -7.35% | -3.1% | 1%
28 | CCCCCCCCCC[As](=O)(O)O | 41.8% | 22.2% | 8.6% | 21.9% | 18.9% | 16.9%
29 | O=[P+](O)C(O)c1ccccc1 (stereo not given) | -20.6% | -27.9% | -14.1% | 4.9% | -10.8% | -7.7%
30 | C[CH2][Sn]([CH2]C)([CH2]CC(=O)OC)[CH2]CC(=O)OC | 20.4% | 18.4% | 1% | -11% | -24.2% | -64.2%
31 | COCCOC(=O)CCl | -4.35% | 0.4% | 10.9% | 0.45% | -0.7% | 25.5%
32 | CCCCCCNC(=O)CCl | 6.5% | -9.85% | 15.3% | -14.6% | 7.45% | -9.15%
33 | C/C=C/C1(CCCC)C(=O)NC(=O)NC1=O | 9.8% | 3.35% | 4.15% | 8.75% | -2.6% | -20.8%
34 | COc1cc2c(cc1O)N=C[C@@H]1CCC(O)N1C2=O (mixture of isomers) | 19.6% | 16.3% | 19.2% | 58.8% | -2.2% | 3.9%
35 | C=C1CCC2CC1C2(C)C (stereo not given) (tested in a mixture with another compound) | 7.95% | -14.2% | -5.7% | -2.7% | 5.85% | -23.9%
36 | Clc1ccc(Br)cc1 | 4.25% | -1.55% | -5.75% | -7.95% | 0.45% | -1.35%
37 | O=C(O)CC1OCC=C2CN3CCC45c6ccccc6NC4C1C2CC35 (stereo not given) | -30.8% and 9.3% | -15.9% and -13.8% | -31.9% | 19.6% | -57.6% | -15.2% and 18.8%
38 | Nc1ccncc1 | 4.35% | -5.45% | 10% | 10.9% | -2.55% | 4.45%
39 | COc1ccc(C[C@@H]2NC[C@@H](O)[C@@H]2OC(C)=O)cc1 | 91.3% (active) | 93.2% (active) | 93.2% (active) | 91.8% (active) | 92.2% (active) | 91.3% (active)
40 | O=C([O-])c1ccccc1Nc1ccccn1.O=C([O-])c1ccccc1Nc1ccccn1.[Ni+2] | -15% | -12.4% | -15.6% | 8.15% | -16.8% | -9.85%
